About 79,000 compounds went through this panel and 15% of them were active in at least one assay; those are over-represented in the sample as a whole. Rule as the data show it: active = growth inhibition above about 70%; inactive = the rest.
Columns and labels:
[1] = NCI Yeast Anticancer Drug Screen. Data for the rad50 strain (AID 155);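 also: 0% = growth of vehicle-only cultures of the same strain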; settings: S. cerevisiae rad50 strain growth inhibition; at 50.0 µM; stronger effect = higher value
Outline: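 A DNA repair-deficient yeast mutant serves as the test organism; compound-induced growth inhibition is calculated against vehicle-treated cells.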

[2] = NCI Yeast Anticancer Drug Screen. Data for the mec2-1 strain (AID 157); settings: S. cerevisiae mec2-1 strain, at 50.0 µM, stronger effect = higher value
Outline: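 Using mec2-1 yeast: add compound, measure growth, express inhibition versus vehicle-treated cultures.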

[3] = NCI Yeast Anticancer Drug Screen. Data for the sgs1 mgt1 strain (AID 161);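 also: 0% = growth of cultures given vehicle only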; settings: S. cerevisiae sgs1 mgt1 strain, at 50.0 µM, stronger effect = higher value
Outline: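 Compounds are added to genetically altered yeast, and growth is compared with cultures given vehicle alone to give percent inhibition.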

[4] = NCI Yeast Anticancer Drug Screen. Data for the cln2 rad14 strain (AID 165);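 also: 0% = growth equal to vehicle treated cultures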; settings: S. cerevisiae cln2 rad14 strain, at 50.0 µM, stronger effect = higher value
Outline: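 Yeast strain cln2 rad14, bearing defects in cell cycle control and DNA repair, serves as the test system; values reflect growth inhibition compared with vehicle.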

[5] = NCI Yeast Anticancer Drug Screen. Data for the bub3 strain (AID 167); settings: S. cerevisiae bub3 mutant strain, at 50.0 µM, stronger effect = higher value
Outline: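 Inhibition values come from growth of compound-treated mutant yeast normalised to vehicle-treated controls.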

[6] = NCI Yeast Anticancer Drug Screen. Data for the mlh1 rad18 strain (AID 175); settings: S. cerevisiae mlh1 rad18 strain growth inhibition; at 50.0 µM; stronger effect = higher value
Outline: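 Steps: expose repair-defective yeast to compound; measure growth; express inhibition against vehicle-treated controls.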

Measured: growth inhibition

CSc1ccc(NC(=O)Nc2ccccc2F)cc1
inactive: [1] -7.65% | [2] 19.1% | [3] 17.2% | [4] -20.5% | [5] 39.5% | [6] -9.15%

COc1ccc(C(O)(c2ccc(OC)cc2)c2ccccc2Cc2ccccc2OC)cc1
inactive: [1] -61.6% | [2] 1.65% | [3] -22.3% | [4] -20.6% | [5] 0.65% | [6] -21.4%

Cc1nc2cccc3ccc4cc5ccccc5c1c4c32
inactive: [1] 69.6% | [2] 12.7% | [3] 16.1% | [4] 7.3% | [5] 25.9% | [6] 14.9%

Cn1nc2c(c1-c1ccncc1)CCc1ccccc1-2
inactive: [1] 3.9% | [2] 65.3% | [3] 36% | [4] -3.55% | [5] 66.1% | [6] 24.6%

COC(=O)c1c2c(cc3c1CC1(C3)Cc3cc4c(c(C(=O)OC)c3C1)CCC4)CCC2
inactive: [1] 3.25% | [2] -35.6% | [3] -3.65% | [4] -0.8% | [5] -7.85% | [6] 10.3%

CCN(CC)C1=CC(=O)OC1OC (centres undefined)
inactive: [1] -9.65% | [2] 12.5% | [3] 2% | [4] 8.1% | [5] 3.05% | [6] -4.2%

Cn1c(=O)c2c(nc3sc4ccccc4c(=O)n32)n(C)c1=O
inactive: [1] 19.2% | [2] -9.05% | [3] -7.4% | [4] 16.6% | [5] -30.9% | [6] 13.8%

O=S=C(c1ccccc1)N1CCc2ccccc21
inactive: [1] 22.4% | [2] 3.75% | [3] 12.1% | [4] 7.15% | [5] 18.4% | [6] 22.7%

O=C1CSC(=S)N1c1ccco1
inactive: [1] 3.4% | [2] -20.1% | [3] 17.9% | [4] 20.7% | [5] -13.1% | [6] 2.85%

C=CCNC(=S)/N=C/C(C(=O)Nc1ccc(Cl)cc1)=C(\C)O
inactive: [1] -34.1% | [2] -10.1% | [3] -30.2% | [4] 6.6% | [5] -16.8% | [6] -12.8%

COc1ccc(-c2coc3cc(O)cc(O)c3c2=O)cc1
inactive: [1] 36.6% | [2] 22.6% | [3] 59.4% | [4] 31.7% | [5] 58.4% | [6] 62.9%

O=C1CCCC2=C1CC1=C(CCCC1=O)N2c1cccc2ccccc12
inactive: [1] 7.7% | [2] -16% | [3] 12.7% | [4] 9.85% | [5] 21.8% | [6] 28.1%

CCCCC(ON=C(C)C)C(=O)OC (centres undefined)
inactive: [1] 19.3% | [2] 31.6% | [3] -10.2% | [4] 12.1% | [5] 1.25% | [6] 24.4%

CC(CO)N1CCCCCC1 (centres undefined)
inactive: [1] -20.4% | [2] -15.7% | [3] 5.9% | [4] -17.7% | [5] 10.7% | [6] -9%

NC1(c2ccccc2)CON=C(c2ccccc2)C1 (centres undefined)
inactive: [1] 17.2% | [2] 5.85% | [3] -5.8% | [4] -15.8% | [5] 1.4% | [6] 16.9%

CC1(C)N=C(N)N=C(N)N1c1cccc(CSc2ccccc2)c1
inactive: [1] -14.2% | [2] -11.8% | [3] -20.8% | [4] 7.2% | [5] -18.1% | [6] -19.6%

CC(C)C1OC(c2ccccc2)OCC1(C)C (centres undefined)
inactive: [1] -14.8% | [2] -18.2% | [3] -4.15% | [4] -39.2% | [5] -4.15% | [6] 6.35%

Cn1cnc(CC(=O)O)c1
inactive: [1] 4.85% | [2] -6.6% | [3] -12.5% | [4] 5.25% | [5] 11% | [6] -0.05%

S=c1nc[nH]c2c1ncn2C1OC(COCc2ccccc2)C(OCc2ccccc2)C1OCc1ccccc1 (centres undefined)
inactive: [1] 31.2% | [2] 15.1% | [3] 17.4% | [4] 14.7% | [5] 2.1% | [6] 5.9%

O=C(N/N=C/C1CCCCC1)C(=O)N/N=C/C1CCCCC1
inactive: [1] 4.45% | [2] 6.65% | [3] 8.55% | [4] -7.45% | [5] 28.2% | [6] -58.5%

CC(C)(C)c1ccc(O)c(CN(Cc2cc(C(C)(C)C)ccc2O)c2ccccc2)c1
inactive: [1] 44.4% | [2] 26.9% | [3] 21.6% | [4] -2.2% | [5] 62% | [6] 54.8%

CCOC(=O)C(Cc1ccccc1Cl)(NC(C)=O)C(=O)OCC
inactive: [1] 2.1% | [2] -7.95% | [3] -0.35% | [4] -10.2% | [5] 11.8% | [6] -20.1%

O=c1[nH]cc(CCOCc2ccccc2)c(=O)[nH]1
inactive: [1] -4.3% | [2] -8.15% | [3] 0.3% | [4] 34.2% | [5] -10.4% | [6] -17%

COc1ccc(C2CC(=O)C(C(=O)OC3CCCCC3)C2c2ccc(OC)cc2)cc1 (centres undefined)
inactive: [1] 13.9% | [2] 16.2% | [3] 15.8% | [4] 28.1% | [5] -3.25% | [6] 19.5%

CC(C)(C)c1cc(-c2cc(C(C)(C)C)n(-c3ccccc3)n2)nn1-c1ccccc1
inactive: [1] -22.6% | [2] -26.9% | [3] -17.3% | [4] 16% | [5] -31.4% | [6] -27.2%

CN(C(=O)c1ccc(Cl)cc1)C(=S)N1CCN(c2ccccn2)CC1
inactive: [1] -66% | [2] -33.8% | [3] -36.6% | [4] -3.7% | [5] -13.9% | [6] -43.5%

CCc1c(O)nc(Nc2nc3ccccc3[nH]2)[nH]c1=O
inactive: [1] -34.4% | [2] -21.8% | [3] -21.4% | [4] -23.5% | [5] -33% | [6] -56.5%

CCOC(=O)/C=C/c1ccc(OCC)cc1
inactive: [1] -2.4% | [2] 2.55% | [3] -7.15% | [4] -17.2% | [5] -1.35% | [6] -21%

Clc1ccc(C2ON=C(c3ccccc3)N2C23CC4CC(CC(C4)C2)C3)c(Cl)c1 (centres undefined)
inactive: [1] -18.9% | [2] -26.4% | [3] -12.4% | [4] -48.6% | [5] -21.4% | [6] -21.5%

CC1(C)OC(=O)C(=CN(C2CCCCC2)C2CCCCC2)C(=O)O1
inactive: [1] -6.45% | [2] -6.6% | [3] 7% | [4] -21.2% | [5] -33.6% | [6] -13.3%

C1CCC2C(C1)CCCC2NC1=NCCO1 (centres undefined)
inactive: [1] 1.75% | [2] -23.7% | [3] 7.85% | [4] 12.8% | [5] -1.1% | [6] 12.3%

c1ccc2c(c1)Cc1ccc3ccccc3c1-2
inactive: [1] 56% | [2] 28.7% | [3] 34.4% | [4] 35.8% | [5] 64.3% | [6] 35.1%

CC(C)(C)NC(=O)NCc1ccccc1Cl
inactive: [1] 2.9% | [2] -8.1% | [3] -2.7% | [4] -52.5% | [5] -0.75% | [6] -8.35%

C[C@]12CCC(=O)C=C1CC[C@@H]1[C@@H]2CC[C@@]2(C)[C@H]1CC[C@]2(O)C(=O)CCC#N
inactive: [1] -23.1% | [2] -2.6% | [3] 17.1% | [4] -33.4% | [5] -16.8% | [6] 13.2%

COc1ccc2cc(C(C)C(=O)N3C(=O)OCC3(C)C)ccc2c1 (centres undefined)
inactive: [1] 19.4% | [2] -11.3% | [3] 30.4% | [4] -13.7% | [5] -8.75% | [6] 9.95%

O=C(O)Cn1c(=O)ccc2ccccc21
inactive: [1] 4.4% | [2] -3.25% | [3] -8.55% | [4] -37.7% | [5] -7.7% | [6] 4.9%

O=C(O)C(Br)C(Br)C(=O)Nc1cccc(Cl)c1 (centres undefined)
inactive: [1] 0.5% | [2] -47.2% | [3] 21.2% | [4] -27.8% | [5] 5.75% | [6] 20.2%

N#CC(CC(=O)c1ccccc1)c1ccccc1Cl (centres undefined)
inactive: [1] 17.2% | [2] 24.9% | [3] 31.3% | [4] 17.6% | [5] 40.4% | [6] 22%

CCC1c2c(cc(=O)[nH]c2O)C(=O)N1Cc1ccccc1 (centres undefined)
inactive: [1] 12.3% | [2] 6.4% | [3] 7.75% | [4] 4.25% | [5] 1.15% | [6] -0.1%

Reference: PubChem BioAssay (NCI)
